Laboratory results as given in the supplement of paper PMC9942566.
Counter-ions that a name gives are not always drawn. ± gives the standard deviation of the averaged measurements.

What follows are compounds tested on Serratia marcescens K904 PosmB-luxCDABE reporter (pMQ747) (assay: PosmB-lux reporter fold induction (RLU/OD600 relative to no-compound control), highest over Biolog concentrations; higher = stronger reporter activation). Details: Biolog plate: PM11; well positions: C1-4; ΔrcsB mutant CMS5177; 4 h.
Protocol: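 Serratia marcescens K904 (wild type) or its isogenic ΔrcsB mutant, carrying the Rcs-dependent PosmB-luxCDABE reporter plasmid pMQ747, was grown in LB at OD600 0.1 in Biolog Phenotype MicroArray plates PM11-20 for 4 h at 30-32°C. Each compound is present at 3-4 proprietary concentrations (not stated); per the Fig. S1 legend the value given is the highest fold over those wells. Three independent trials.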

Row | Structure (SMILES) | PosmB-lux reporter fold induction
1 | Cc1c(N)nc([C@H](CC(N)=O)NC[C@H](N)C(N)=O)nc1C(=O)N[C@H](C(=O)N[C@H](C)[C@@H](O)[C@H](C)C(=O)N[C@H](C(=O)NCCc1nc(-c2nc(C(=O)NCCC[S+](C)C)cs2)cs1)[C@@H](C)O)[C@@H](OC1OC(CO)C(O)C(O)C1OC1OC(CO)C(O)C(OC(N)=O)C1O)c1cnc[nH]1 (stereo not given in full) [Bleomycin] | 0.988 ± 0.1

Same assay, conditions: Biolog plate: PM11; well positions: G9-12; ΔrcsB mutant CMS5177; 4 h

Row | Structure (SMILES) | PosmB-lux reporter fold induction
2 | O=[Te]([O-])[O-].[K+].[K+] [Potassium tellurite] | 1.14 ± 0.19

Same assay, conditions: Biolog plate: PM13; well positions: A9-12; ΔrcsB mutant CMS5177; 4 h

Row | Structure (SMILES) | PosmB-lux reporter fold induction
3 | [Cl][Ni][Cl] [Nickel chloride] | 1.06 ± 0.2

Same assay, conditions: Biolog plate: PM13; well positions: B9-12; ΔrcsB mutant CMS5177; 4 h

Row | Structure (SMILES) | PosmB-lux reporter fold induction
4 | CCn1cc(C(=O)O)c(=O)c2cc3c(cc21)OCO3 [Oxolinic acid] | 4.3 ± 0.48

Same assay, conditions: Biolog plate: PM13; well positions: C9-12; ΔrcsB mutant CMS5177; 4 h

Row | Structure (SMILES) | PosmB-lux reporter fold induction
5 | [K+].[K+].[O]=[Cr](=[O])([O-])[O-] [Potassium chromate] | 1.87 ± 0.86

Same assay, conditions: Biolog plate: PM13; well positions: E5-8; ΔrcsB mutant CMS5177; 4 h

Row | Structure (SMILES) | PosmB-lux reporter fold induction
6 | CN[C@@H]1[C@@H](O)[C@@H](O[C@@H]2[C@@H](O)[C@H](O[C@H]3O[C@H]([C@@H](C)O)[C@@H](O)[C@H](O)[C@H]3N)[C@@H](N)C[C@H]2N)OC[C@]1(C)O [Geneticin (G418)] | 1.34 ± 0.41

Same assay, conditions: Biolog plate: PM14; well positions: B5-8; ΔrcsB mutant CMS5177; 4 h

Row | Structure (SMILES) | PosmB-lux reporter fold induction
7 | CCCCc1ccc(C(=O)O)nc1 [Fusaric acid] | 1 ± 0.025

Same assay, conditions: Biolog plate: PM14; well positions: B9-12; ΔrcsB mutant CMS5177; 4 h

Row | Structure (SMILES) | PosmB-lux reporter fold induction
8 | O=[As]([O-])([O-])[O-].[Na+].[Na+].[Na+] [Sodium arsenate] | 0.724 ± 0.054

Same assay, conditions: Biolog plate: PM14; well positions: C9-12; ΔrcsB mutant CMS5177; 4 h

Row | Structure (SMILES) | PosmB-lux reporter fold induction
9 | N#CO [Sodium cyanate] | 1.38 ± 0.44

Same assay, conditions: Biolog plate: PM14; well positions: D1-4; ΔrcsB mutant CMS5177; 4 h

Row | Structure (SMILES) | PosmB-lux reporter fold induction
10 | [Cl][Cd][Cl] [Cadmium chloride] | 0.871 ± 0.061

Same assay, conditions: Biolog plate: PM14; well positions: D5-8; ΔrcsB mutant CMS5177; 4 h

Row | Structure (SMILES) | PosmB-lux reporter fold induction
11 | O=C(O)CI [Iodoacetate] | 0.974 ± 0.21

Same assay, conditions: Biolog plate: PM14; well positions: D9-12; ΔrcsB mutant CMS5177; 4 h

Row | Structure (SMILES) | PosmB-lux reporter fold induction
12 | [Na+].[Na+].[O]=[Cr](=[O])([O-])[O][Cr](=[O])(=[O])[O-] [Sodium dichromate] | 1.03 ± 0.33

Same assay, conditions: Biolog plate: PM14; well positions: G9-12; ΔrcsB mutant CMS5177; 4 h

Row | Structure (SMILES) | PosmB-lux reporter fold induction
13 | O=[N+]([O-])[O-].[Na+] [Sodium nitrate] | 2.32 ± 0.21

Same assay, conditions: Biolog plate: PM15; well positions: E9-12; ΔrcsB mutant CMS5177; 4 h

Row | Structure (SMILES) | PosmB-lux reporter fold induction
14 | C[n+]1ccc(-c2cc[n+](C)cc2)cc1 [Methyl viologen] | 1.89 ± 0.16

Same assay, conditions: Biolog plate: PM15; well positions: H1-4; ΔrcsB mutant CMS5177; 4 h

Row | Structure (SMILES) | PosmB-lux reporter fold induction
15 | O=[N+]([O-])c1ncc[nH]1 [2-Nitroimidazole] | 1.51 ± 0.7

Same assay, conditions: Biolog plate: PM16; well positions: C1-4; ΔrcsB mutant CMS5177; 4 h

Row | Structure (SMILES) | PosmB-lux reporter fold induction
16 | CN(C)S(=O)(=O)N(SC(F)(Cl)Cl)c1ccccc1 [dichlofluanid] | 2.54 ± 1.7

Same assay, conditions: Biolog plate: PM16; well positions: C9-12; ΔrcsB mutant CMS5177; 4 h

Row | Structure (SMILES) | PosmB-lux reporter fold induction
17 | CCCCCCCCCCCCCCCC[n+]1ccccc1 [cetylpyridinium] | 1.77 ± 0.53

Same assay, conditions: Biolog plate: PM16; well positions: D1-4; ΔrcsB mutant CMS5177; 4 h

Row | Structure (SMILES) | PosmB-lux reporter fold induction
18 | O=[N+]([O-])c1ccc(Cl)c([N+](=O)[O-])c1 [1-chloro-2,4-dinitrobenzene] | 1.75 ± 0.99

Same assay, conditions: Biolog plate: PM16; well positions: F1-4; ΔrcsB mutant CMS5177; 4 h

Row | Structure (SMILES) | PosmB-lux reporter fold induction
19 | O=[Te]([O-])[O-].[K+].[K+] [potassium tellurite] | 1.28 ± 0.43

Same assay, conditions: Biolog plate: PM16; well positions: F5-8; ΔrcsB mutant CMS5177; 4 h

Row | Structure (SMILES) | PosmB-lux reporter fold induction
20 | O=[Se]([O-])[O-].[Na+].[Na+] [sodium selenite] | 1.25 ± 0.21

Same assay, conditions: Biolog plate: PM17; well positions: A5-8; ΔrcsB mutant CMS5177; 4 h

Row | Structure (SMILES) | PosmB-lux reporter fold induction
21 | NC(CCl)C(=O)O [b-chloro-L-alanine hydrochloride] | 1.04 ± 0.15

Same assay, conditions: Biolog plate: PM17; well positions: B5-8; ΔrcsB mutant CMS5177; 4 h

Row | Structure (SMILES) | PosmB-lux reporter fold induction
22 | CNC1CC(N)C(O)C(OC2OC(CO)C(O)C3OC4(OC(C(N)CO)C(O)C(O)C4O)OC23)C1O (stereo not given) [hygromycin B] | 1.37 ± 0.19

Same assay, conditions: Biolog plate: PM17; well positions: C1-4; ΔrcsB mutant CMS5177; 4 h

Row | Structure (SMILES) | PosmB-lux reporter fold induction
23 | Nc1ccncc1 [4-aminopyridine] | 1.95 ± 1.4

Same assay, conditions: Biolog plate: PM17; well positions: D1-4; ΔrcsB mutant CMS5177; 4 h

Row | Structure (SMILES) | PosmB-lux reporter fold induction
24 | CC1=C(C(=O)Nc2ccccc2)S(=O)(=O)CCO1 [oxycarboxin] | 1.01 ± 0.57

Same assay, conditions: Biolog plate: PM17; well positions: D5-8; ΔrcsB mutant CMS5177; 4 h

Row | Structure (SMILES) | PosmB-lux reporter fold induction
25 | Nc1ncn[nH]1 [3-amino-1,2,4-triazole] | 5.84 ± 4.5

Same assay, conditions: Biolog plate: PM17; well positions: G1-4; ΔrcsB mutant CMS5177; 4 h

Row | Structure (SMILES) | PosmB-lux reporter fold induction
26 | O=C(O)CCCc1ccc(N(CCCl)CCCl)cc1 [chlorambucil] | 1.28 ± 0.21

Same assay, conditions: Biolog plate: PM18; well positions: C9-12; ΔrcsB mutant CMS5177; 4 h

Row | Structure (SMILES) | PosmB-lux reporter fold induction
27 | Oc1c(Cl)c(Cl)c(Cl)c(Cl)c1Cl [pentachloro-phenol] | 0.784 ± 0.046

Same assay, conditions: Biolog plate: PM18; well positions: E5-8; ΔrcsB mutant CMS5177; 4 h

Row | Structure (SMILES) | PosmB-lux reporter fold induction
28 | [O-][I+3]([O-])([O-])O [sodium m-periodate] | 1.04 ± 0.24

Same assay, conditions: Biolog plate: PM18; well positions: E9-12; ΔrcsB mutant CMS5177; 4 h

Row | Structure (SMILES) | PosmB-lux reporter fold induction
29 | [Cl][Sb]([Cl])[Cl] [antimony (III) chloride] | 0.481 ± 0.06

Same assay, conditions: Biolog plate: PM18; well positions: F1-4; ΔrcsB mutant CMS5177; 4 h

Row | Structure (SMILES) | PosmB-lux reporter fold induction
30 | NNC(N)=O [semicarbazide] | 3.86 ± 1.5

Same assay, conditions: Biolog plate: PM18; well positions: G1-4; ΔrcsB mutant CMS5177; 4 h

Row | Structure (SMILES) | PosmB-lux reporter fold induction
31 | Oc1cc(Cl)ccc1Oc1ccc(Cl)cc1Cl [triclosan] | 1.05 ± 0.51

Same assay, conditions: Biolog plate: PM18; well positions: G5-8; ΔrcsB mutant CMS5177; 4 h

Row | Structure (SMILES) | PosmB-lux reporter fold induction
32 | Nc1n[nH]c(N)n1 [3,5-diamino-1,2,4-triazole (Guanazole)] | 12 ± 5.6

Same assay, conditions: Biolog plate: PM18; well positions: H5-8; ΔrcsB mutant CMS5177; 4 h

Row | Structure (SMILES) | PosmB-lux reporter fold induction
33 | Oc1ccccc1-c1ccccc1 [2-phenylphenol] | 1.22 ± 0.42

Same assay, conditions: Biolog plate: PM20; well positions: C5-8; ΔrcsB mutant CMS5177; 4 h

Row | Structure (SMILES) | PosmB-lux reporter fold induction
34 | CN1[C@@H]2CC[C@H]1C[C@@H](OC(=O)C(CO)c1ccccc1)C2 (stereo not given in full) [atropine] | 1.49 ± 0.44

Same assay, conditions: Biolog plate: PM20; well positions: E5-8; ΔrcsB mutant CMS5177; 4 h

Row | Structure (SMILES) | PosmB-lux reporter fold induction
35 | CCCCCCCCCCCCNC(=N)N [dodine] | 1.31 ± 0.24

Same assay, conditions: Biolog plate: PM20; well positions: F1-4; ΔrcsB mutant CMS5177; 4 h

Row | Structure (SMILES) | PosmB-lux reporter fold induction
36 | O=c1cc(O)c2ccccc2o1 [4-hydroxyl-coumarin] | 1.62 ± 0.32

Same assay, conditions: Biolog plate: PM20; well positions: G1-4; ΔrcsB mutant CMS5177; 4 h

Row | Structure (SMILES) | PosmB-lux reporter fold induction
37 | O=C1C2CC=CCC2C(=O)N1SC(Cl)(Cl)Cl (stereo not given) [captan] | 1.72 ± 0.34

Same assay, conditions: Biolog plate: PM20; well positions: G9-12; ΔrcsB mutant CMS5177; 4 h

Row | Structure (SMILES) | PosmB-lux reporter fold induction
38 | Oc1cccc2cccnc12 [8-hydroxy-quinoline] | 1.84 ± 0.48

Same assay, conditions: Biolog plate: PM20; well positions: H1-4; ΔrcsB mutant CMS5177; 4 h

Row | Structure (SMILES) | PosmB-lux reporter fold induction
39 | O=C1C=C2C(=CCOC2O)O1 (stereo not given) [patulin] | 2.24 ± 1.1

Same assay, conditions: Biolog plate: PM20; well positions: H5-8; ΔrcsB mutant CMS5177; 4 h

Row | Structure (SMILES) | PosmB-lux reporter fold induction
40 | Cc1ccc(N(SC(F)(Cl)Cl)S(=O)(=O)N(C)C)cc1 [tolylfluanid] | 1.7 ± 0.64
